# PubChem BioAssay (NCI)
# This is part of a sample that, as a whole, favours compounds with a hit. Of some 83,000 tested, about 20% had one in any assay.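 The test compound was applied at a single concentration to cells in 96-well plates for 48 hours, and percent growth was recorded.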 A number with no mark means an inactive call. Calls of active or inactive are those of the source. How the source made its calls: active means growth percent below 10; inactive means the rest.
# Key:
# Assay in all cases: NCI-60 one-dose screen, 48 h (100 = growth as untreated, 0 = no growth, -100 = all killed)
# [1] = system: HCT-15 colon
# [2] = system: HT29 colon
# [3] = system: SNB-75 CNS
# [4] = system: SNB-19 CNS; settings: 10 µM unless noted
# [5] = system: U251 CNS
# [6] = system: PC-3 prostate
# [7] = system: SK-MEL-5 melanoma
# [8] = system: UACC-62 melanoma
# [9] = system: LOX IMVI melanoma
# [10] = system: SK-MEL-28 melanoma
smiles,measurement,setting,value
COc1cc(-c2ccc3ncnc(N4CCc5ccc(Cl)cc54)c3c2)cnc1Cl,growth,[1]; 10 µM unless noted,24%
same,growth,[2]; 10 µM unless noted,15.1%
same,growth,[3]; 10 µM unless noted,-2.67% (active)
same,growth,[4],35%
same,growth,[5]; 10 µM unless noted,45.6%
same,growth,[6]; 10 µM unless noted,14.5%
same,growth,[7]; 10 µM unless noted,-1.72% (active)
same,growth,[8]; 10 µM unless noted,10%
same,growth,[9]; 10 µM unless noted,11.7%
same,growth,[10]; 10 µM unless noted,23.8%
NS(=O)(=O)c1cccc(Nc2nc(SCC(=O)c3ccc(F)cc3)nc3ccccc23)c1,growth,[1]; 10 µM unless noted,8.07% (active)
same,growth,[2]; 10 µM unless noted,18.3%
same,growth,[3]; 10 µM unless noted,28.3%
same,growth,[4],11.9%
same,growth,[5]; 10 µM unless noted,-12% (active)
same,growth,[6]; 10 µM unless noted,16.6%
same,growth,[7]; 10 µM unless noted,-29.1% (active)
same,growth,[8]; 10 µM unless noted,-49.8% (active)
same,growth,[9]; 10 µM unless noted,-44.6% (active)
same,growth,[10]; 10 µM unless noted,26.8%
COc1ccc2[nH]c(=O)c(CSc3ccccc3Nc3nccc(-c4ccc5c(c4)OCO5)n3)cc2c1,growth,[1]; 10 µM unless noted,74.3%
same,growth,[2]; 10 µM unless noted,75.2%
same,growth,[3]; 10 µM unless noted,71.8%
same,growth,[4],81.6%
same,growth,[5]; 10 µM unless noted,88.6%
same,growth,[6]; 10 µM unless noted,68.1%
same,growth,[7]; 10 µM unless noted,58.9%
same,growth,[8]; 10 µM unless noted,79.2%
same,growth,[9]; 10 µM unless noted,89.6%
same,growth,[10]; 10 µM unless noted,95.9%
COc1ccc(N=Nc2c(N)nn3c(-c4ccc5c(c4)C=S=C5)ccnc23)cc1,growth,[1]; 10 µM unless noted,18.2%
same,growth,[2]; 10 µM unless noted,47.6%
same,growth,[3]; 10 µM unless noted,35.6%
same,growth,[4],59.7%
same,growth,[5]; 10 µM unless noted,34.5%
same,growth,[6]; 10 µM unless noted,25%
same,growth,[7]; 10 µM unless noted,16.9%
same,growth,[8]; 10 µM unless noted,38%
same,growth,[9]; 10 µM unless noted,13%
same,growth,[10]; 10 µM unless noted,63.1%
O=C1NC(=S)/C(=C/c2cn(-c3ccccc3)nc2-c2ccccc2)S1,growth,[1]; 10 µM unless noted,20%
same,growth,[2]; 10 µM unless noted,22.9%
same,growth,[3]; 10 µM unless noted,80.7%
same,growth,[4],14.3%
same,growth,[5]; 10 µM unless noted,14.6%
same,growth,[6]; 10 µM unless noted,34.9%
same,growth,[7]; 10 µM unless noted,-42.3% (active)
same,growth,[8]; 10 µM unless noted,6.83% (active)
same,growth,[9]; 10 µM unless noted,28.9%
same,growth,[10]; 10 µM unless noted,20.5%
C/C(=N/O)c1ccc(NC(=O)CSc2nnc(-c3ccc4nc(-c5ccc(Cl)cc5)[nH]c4c3)o2)cc1,growth,[1]; 10 µM unless noted,99.1%
same,growth,[2]; 10 µM unless noted,93.2%
same,growth,[3]; 10 µM unless noted,55.8%
same,growth,[4],20.8%
same,growth,[5]; 10 µM unless noted,-58.8% (active)
same,growth,[6]; 10 µM unless noted,41%
same,growth,[7]; 10 µM unless noted,11%
same,growth,[8]; 10 µM unless noted,10.5%
same,growth,[9]; 10 µM unless noted,-64.4% (active)
same,growth,[10]; 10 µM unless noted,-61.5% (active)
O=C(CSc1nnc(-c2ccc(-c3nc4ccccc4[nH]3)cc2)o1)Nc1ccccc1,growth,[1]; 10 µM unless noted,55.5%
same,growth,[2]; 10 µM unless noted,70.7%
same,growth,[3]; 10 µM unless noted,46.6%
same,growth,[4],3.01% (active)
same,growth,[5]; 10 µM unless noted,-61% (active)
same,growth,[6]; 10 µM unless noted,86.2%
same,growth,[7]; 10 µM unless noted,82.7%
same,growth,[8]; 10 µM unless noted,92.1%
same,growth,[9]; 10 µM unless noted,3.54% (active)
same,growth,[10]; 10 µM unless noted,36.3%
C=CCSc1nnc(-c2c(C)nc3sccn23)o1,growth,[1]; 10 µM unless noted,92.7%
same,growth,[2]; 10 µM unless noted,96.1%
same,growth,[3]; 10 µM unless noted,69.1%
same,growth,[4],82.7%
same,growth,[5]; 10 µM unless noted,88%
same,growth,[6]; 10 µM unless noted,88.9%
same,growth,[7]; 10 µM unless noted,95.5%
same,growth,[8]; 10 µM unless noted,74.4%
same,growth,[9]; 10 µM unless noted,95.5%
same,growth,[10]; 10 µM unless noted,96.7%
CC/C(=C(\c1ccc(O)cc1)c1ccc(OCCN(C)C(=O)COCCNC(=O)Cc2ccc3c(c2)CN([C@@H]2CCC(=O)NC2=O)C3=O)cc1)c1ccccc1,growth,[1]; 1 µM,110%
same,growth,[1]; 10 µM,99.5%
same,growth,[2]; 1 µM,110%
same,growth,[2]; 10 µM,80.1%
same,growth,[3]; 1 µM,44.9%
same,growth,[3]; 10 µM,4.63% (active)
same,growth,[5]; 1 µM,97.4%
same,growth,[5]; 10 µM,80%
same,growth,[6]; 1 µM,26.7%
same,growth,[6]; 10 µM,18.7%
same,growth,[7]; 1 µM,83.7%
same,growth,[7]; 10 µM,31.8%
same,growth,[8]; 1 µM,93.4%
same,growth,[8]; 10 µM,77.8%
same,growth,[9]; 1 µM,101%
same,growth,[9]; 10 µM,90.4%
same,growth,[10]; 1 µM,90.4%
same,growth,[10]; 10 µM,57%
O=C1Nc2cc(-c3ccc(NS(=O)(=O)c4ccc([N+](=O)[O-])cc4)cc3)ccc2/C1=C/c1ccc[nH]1,growth,[1]; 10 µM unless noted,11%
same,growth,[2]; 10 µM unless noted,-17.3% (active)
same,growth,[3]; 10 µM unless noted,34.1%
same,growth,[4],31.1%
same,growth,[5]; 10 µM unless noted,-62.4% (active)
same,growth,[6]; 10 µM unless noted,25.7%
same,growth,[7]; 10 µM unless noted,24.2%
same,growth,[8]; 10 µM unless noted,0.956% (active)
same,growth,[9]; 10 µM unless noted,-20.6% (active)
same,growth,[10]; 10 µM unless noted,9.97% (active)
Cc1nn(-c2ccccc2)c2nc(C)n(C(=O)N/N=C/c3ccccc3)c(=O)c12,growth,[1]; 10 µM unless noted,107%
same,growth,[2]; 10 µM unless noted,106%
same,growth,[3]; 10 µM unless noted,62.3%
same,growth,[4],87%
same,growth,[5]; 10 µM unless noted,95.5%
same,growth,[6]; 10 µM unless noted,92.7%
same,growth,[7]; 10 µM unless noted,103%
same,growth,[8]; 10 µM unless noted,92.6%
same,growth,[9]; 10 µM unless noted,96.8%
same,growth,[10]; 10 µM unless noted,105%
Nc1cc2ccccc2c(=O)n1NC(=O)c1ccccc1,growth,[1]; 10 µM unless noted,93.8%
same,growth,[2]; 10 µM unless noted,113%
same,growth,[3]; 10 µM unless noted,80.3%
same,growth,[4],93.7%
same,growth,[5]; 10 µM unless noted,106%
same,growth,[6]; 10 µM unless noted,91.7%
same,growth,[7]; 10 µM unless noted,96%
same,growth,[8]; 10 µM unless noted,76.5%
same,growth,[9]; 10 µM unless noted,88%
same,growth,[10]; 10 µM unless noted,98.8%
